Bioassay records from PubChem BioAssay.
GPR151 ag – activates the human receptor GPR151 | hit rate 1% among 650,000 | PathHunter beta-arrestin GPR151 cells, luminescence | activation, % at 11.2 µM | AID 1508602; in the data active = activation above about 4.9%;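 also: 0% = median of compound wells and 100% = cells with positive control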
TEAD-YAP inh – TEAD-YAP interaction inhibition; inhibition, % at 9.12 µM; HEK-TIYL cells, TEAD-Gal4/YAP UAS-luciferase luminescence; hit rate 1.4% among 640,000; in the data active = inhibition above about 32%;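 also: 0% = median of test compound wells and 100% = reference inhibitor wells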
FBW7 activator – human FBW7 E3 ligase activation, primary screen; Q969H0; AlphaScreen FBW7–phospho-cyclin E peptide binding, activator screen; normalized activity (activation), % at 26.1 µM; hit rate 0.13% among 650,000; in the data active = normalized activity above about 1.9%;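 also: purified mutant Fbw7 with reduced substrate affinity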
MITF primary – inhibitors of human MITF | inhibition, % at 2.6 µM | hit rate 0.91% among 650,000 | AlphaScreen MITF homodimerization, bead proximity signal | O75030; in the data active = inhibition above about 50%;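 also: 0% = vehicle wells with protein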
Target sequence (O75030 whole entry, looked up): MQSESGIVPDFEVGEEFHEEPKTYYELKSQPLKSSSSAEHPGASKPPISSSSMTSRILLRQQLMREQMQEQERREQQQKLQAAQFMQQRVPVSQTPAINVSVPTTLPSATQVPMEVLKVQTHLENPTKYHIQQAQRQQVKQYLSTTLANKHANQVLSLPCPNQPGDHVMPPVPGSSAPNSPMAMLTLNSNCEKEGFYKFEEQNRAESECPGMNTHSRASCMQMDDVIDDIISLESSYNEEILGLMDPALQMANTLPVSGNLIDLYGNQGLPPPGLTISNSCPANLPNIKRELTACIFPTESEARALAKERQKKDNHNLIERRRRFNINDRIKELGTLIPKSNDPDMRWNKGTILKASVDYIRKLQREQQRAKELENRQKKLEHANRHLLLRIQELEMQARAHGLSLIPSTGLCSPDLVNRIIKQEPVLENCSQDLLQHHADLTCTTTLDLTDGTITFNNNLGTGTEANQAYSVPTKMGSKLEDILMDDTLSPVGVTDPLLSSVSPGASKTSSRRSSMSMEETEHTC
* hit, by the source's call. Shown are actives, neighbours in structure and some others; about 3.4% of the full set was active somewhere.

SMILES	GPR151 ag	TEAD-YAP inh	FBW7 activator	MITF primary
Cc1cc(C2C(=O)c3ccccc3C2=O)nc2ccccc12	0.0	48.6*	-0.2	-9.4
CCn1cnc2c(Nc3ccc(C)cc3C)ncnc21	-1.2	-58.2	0.0	8.6
CCOC(=O)C1=C(c2ccccc2)NC(SC)=C(C#N)C1c1cccnc1 (stereo not given)	1.1	8.5	-0.5	0.8
COc1cccc(OCc2nc3ccc(-c4ccnc(N)n4)cc3[nH]2)c1	0.1	49.8*	-0.1	3.9
Brc1ccc(/C=N/n2cnnc2)cc1	-0.2	10.7	0.0	17.6
CC(C)n1cnc2c(NCc3nc4ccccc4[nH]3)nc(Nc3ccncc3)nc21	0.2	89.6*	-0.2	-1.3
CC(C)CNc1ncnc2c1c(-c1ccccc1)cn2-c1ccc(Br)cc1	-0.6	-1.2	0.5	10.6
COc1cc(-c2noc(C3CC(=O)N(c4ccc(C)cc4C)C3)n2)cc(OC)c1OC (stereo not given)	-1.1	44.5*	-0.2	-1.1
Cc1ccccc1-c1nc2ccccc2[nH]1	-2.1	-53.1	0.0	23.7
CC1(C)Cc2c(c(N3CCOCC3)nc3snc(N)c23)CO1	0.6	35.9*	0.0	7.0
O=C(CSc1nc(-c2ccccc2)cc(C(F)(F)F)n1)N1CCOCC1	0.9	-2.5	-0.1	2.5
O=C(N/N=C/c1cccc(O)c1)C1C2CCCCC21 (stereo not given)	-0.6	59.8*	-0.1	-3.9
O=C(Nc1ccc2c(c1)Cc1ccccc1-2)c1cc(Cl)ccc1Cl	0.1	8.0	-0.1	-7.5
Cc1ccc2c(c1)sc(=NC(=O)c1cccs1)n2C	-8.6	74.1*	0.1	9.4
COC(=O)C1=C(C)NC2=C(C(=O)CC(c3ccc(Cl)cc3)C2)C1c1cc(Br)c(O)c(OC)c1 (stereo not given)	0.8	-0.9	0.0	1.6
COc1cc(NC(=O)c2csc(-c3cccc(C(C)=O)c3)n2)cc(OC)c1OC	-1.5	29.6	0.3	12.8
O=C1OC(/C=C\c2cccc([N+](=O)[O-])c2)=NC/1=C/c1ccco1	-0.1	10.0	0.1	5.9
C=CCOc1ccc(C(=O)Nc2ccc(S(=O)(=O)N3CC(C)OC(C)C3)cc2)cc1 (stereo not given)	-1.0	39.2*	0.0	18.9
COc1cccc(C(=O)/C=C\Nc2ccc(Br)cc2)c1	-8.7	53.7*	0.0	-14.0
CCOc1ccccc1NC(=O)c1c(N)sc2c1CCCC2	0.0	14.7	-0.1	-22.4
Cc1cc(=O)[nH]c(SCc2cn3ccccc3n2)n1	-1.3	-8.3	0.1	-4.1
Nc1ccc2nc(NC(=O)c3ccc(Cl)cc3Cl)sc2c1	-6.5	69.6*	-0.1	1.0
O=C(Nc1cc(=O)[nH]c(=O)[nH]1)c1cccc(Br)c1	-0.2	43.6*	1.2	13.0
O=C1c2ccccc2-c2c(Nc3ccccc3)c(=O)[nH]c3cccc1c23	0.2	49.4*	-0.1	7.2
COc1cc(C2CC(=O)Nc3cc(OC)c(OC)c(OC)c32)ccc1O (stereo not given)	-1.4	-13.4	0.0	18.0
SMILES	GPR151 ag	TEAD-YAP inh	FBW7 activator	MITF primary
O=[N+]([O-])c1cccc(CN2CCCCCC2)c1	-0.2	1.2	-0.2	4.3
COc1ccccc1CN(Cc1cc2cccc(C)c2n2nnnc12)C(=O)c1ccncc1	0.2	33.6*	-0.1	-0.7
COc1ccc(-c2nc3ccccc3n2C)cc1	-8.0	32.2*	0.2	11.9
CCCN(C)C(=O)c1cnc2scc(-c3ccc(C)cc3)n2c1=O	0.8	12.5	-0.2	4.8
Cc1cc(C)nc(SCC(=O)Nc2nc3ccccc3s2)n1	-0.6	-3.6	0.0	-5.0
CN1CCN(c2ncn(-c3ccc(Nc4nccc(-c5cc(F)cc(N(C)C)c5)n4)cc3)n2)CC1	-0.2	35.2*	-0.2	2.4
Cc1nc(NCc2ccc(Cl)cc2)c2c(C)c(C)sc2n1	-0.3	39.2*	-0.1	12.5
CSc1ccc(CN2CCN(S(C)(=O)=O)CC2)cc1	-1.0	47.4*	0.1	-5.4
Oc1c(C(c2cccs2)N2CCN(c3ccccn3)CC2)ccc2cccnc12 (stereo not given)	0.7	90.6*	-0.5	38.4
Cc1nc2ccccc2n1CC(O)COc1ccc(C(C)(C)C)cc1 (stereo not given)	1.4	47.4*	0.3	-4.4
C=CCOC(=O)C1=C(C)OC(N)=C(C#N)C1c1cc2cc(C)ccc2[nH]c1=O (stereo not given)	-0.7	59.1*	0.0	1.2
CC(C)(C)Nc1ncnc2c1cnn2-c1ccc(Cl)cc1	2.6	51.5*	0.1	4.4
COc1ccc(NC(=O)NC2(C(=O)NCc3ccncc3)CCCCC2)cc1	0.6	6.3	0.2	-14.2
CCOC(=O)c1c(NC(C)=O)sc2c(Cl)c(CNCCO)ccc12	-0.7	9.6	-0.1	12.3
Cc1nc(C)n(-c2ccc(Nc3nccc(-c4cncc(N5CCOCC5)c4)n3)cc2)n1	1.5	31.4	-0.3	15.6
Cc1ccc(OCC(=O)Nc2ccc(F)cc2)c(C(C)(C)C)c1	-1.1	-19.9	0.0	6.7
Cc1sc2nc(-c3cccnc3)nc(NCc3cccnc3)c2c1C	-1.8	68.1*	0.0	73.2*
Clc1ccccc1CNc1ncnc2c1c(-c1ccccc1)cn2-c1ccc(Br)cc1	3.9	4.5	-0.1	2.4
COc1cccc(CN2CCN(C(=O)c3ccc(F)cc3)CC2)c1OC	3.5	4.5	-0.1	32.4
Cc1cc(Nc2nc3ccccc3[nH]c2=O)n(-c2ccc([N+](=O)[O-])cc2)n1	0.0	59.0*	0.0	1.9
COc1ccc(C(=O)N2CCN(Cc3c[nH]c4ccccc34)CC2)cc1OC	0.6	8.7	0.0	17.4
NC(=O)c1sc2nc3c(c(-c4ccco4)c2c1N)CCC3	1.5	43.7*	-0.2	-4.8
O=[N+]([O-])c1ccc(N2CCCCC2)cc1Sc1cccc2cccnc12	-1.5	-2.0	-0.4	19.0
CC(C)CC(=O)NS(=O)(=O)c1ccc(NC(=O)c2ccc(Cl)cc2)cc1	1.5	0.6	0.0	14.1
CCOC(=O)C1(c2ccccc2)NC(c2ccc(O)c(OC)c2)C2C(=O)N(C)C(=O)C21 (stereo not given)	1.9	-39.8	1.0	21.3
SMILES	GPR151 ag	TEAD-YAP inh	FBW7 activator	MITF primary
Cc1ccc2nc(NC(=O)c3ccco3)sc2c1	-8.5	78.3*	0.2	8.9
NNS(=O)(=O)c1ccc(N2CCCC2=O)cc1	-0.3	7.8	-0.2	-9.0
Cc1cc(NC(=O)CSc2nc(Nc3ccc4c(c3)OCO4)c3ccccc3n2)n[nH]1	1.1	50.4*	-0.1	9.5
Cc1ccc2nc(-c3ccc(NC(=O)CSc4nnc(N)s4)cc3)sc2c1	-2.1	58.8*	-0.1	-6.9
Cc1cccc(-n2nnnc2Sc2ccc([N+](=O)[O-])c3cnccc23)c1	3.0	45.6*	0.0	6.5
O=C(c1cccc(N2CCCC2=O)c1)N1CCN(c2cccc(Cl)c2)CC1	0.4	43.8*	-0.1	1.0
